# Assay outcomes deposited in PubChem by The Scripps Research Institute Molecular Screening Center.
# Most compounds without a hit are left out; they make up all but 2.6% or so of the library.
# TCR-CD3 inh = human TCR-CD3 binding inhibition; TAMRA-labeled TCR probe fluorescence, biochemical; inhibition, % at 9.4 µM; 360,000 compounds, 0.37% hits; AID 651800; in the data active = inhibition above about 19%;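 also: recombinant mutant TCR 2C K166C tagged with TAMRA read by polarization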
# PME-1 inh = blocks human protein phosphatase methylesterase 1. Q9Y570. recombinant PME-1, FP-Rh probe fluorescence polarization. inhibition, % at 5.9 µM. 320,000 compounds, 0.53% hits. AID 2130;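 active = inhibition above the campaign mean of all compounds plus 3 SD, cut at about 26% in these data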;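 also: competitive labeling of PME-1 active site by serine hydrolase directed probe; inhibitors block probe labeling so polarization falls and inhibition rises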
# Target sequence (Q9Y570 whole entry, looked up): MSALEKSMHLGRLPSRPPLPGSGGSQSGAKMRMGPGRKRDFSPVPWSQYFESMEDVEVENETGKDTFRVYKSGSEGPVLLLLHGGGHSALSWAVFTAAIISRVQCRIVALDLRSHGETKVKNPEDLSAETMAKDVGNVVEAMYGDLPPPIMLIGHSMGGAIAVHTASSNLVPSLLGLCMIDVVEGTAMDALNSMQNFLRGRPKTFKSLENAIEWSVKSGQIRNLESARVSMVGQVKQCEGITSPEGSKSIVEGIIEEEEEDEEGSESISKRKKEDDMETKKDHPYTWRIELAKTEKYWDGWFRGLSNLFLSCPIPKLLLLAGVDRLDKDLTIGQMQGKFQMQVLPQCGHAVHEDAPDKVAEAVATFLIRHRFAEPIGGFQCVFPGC
# PAD4 FP inh = PAD4 (human) enzyme inhibition; 330,000 compounds, 0.41% hits; Q9UM07; recombinant PAD4, RCA probe fluorescence polarization; inhibition, % at 6.36 µM;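 active = percent inhibition above a cutoff equal to the mean of all tested compounds plus 3 SD, cut at about 15% in these data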
# PRMT1 inh = blocks human protein arginine methyltransferase 1 | 370,000 compounds, 1.3% hits | recombinant PRMT1, activity-based probe fluorescence polarization | inhibition, % at 2.79 µM | Q99873;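 active = inhibition above about 21% made by adding two undisclosed values, limit read from the data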
# Fam108B counter = Fam108B inhibition, counter-screen for RBBP9 inhibitors; recombinant Fam108B, FP-Rh probe fluorescence polarization; AID 1947; 300,000 compounds, 0.33% hits; inhibition, % at 9.51 µM;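 active = inhibition above the screen mean inhibition plus 3 SD, computed separately per campaign, cut at about 18% in these data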;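 also: inhibitors lower polarization as less probe binds the enzyme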
# SIAE primary = inhibitors of human sialic acid acetylesterase SIAE; Q9HAT2; SIAE FP-Rh probe binding, fluorescence polarization; inhibition, % at 9.66 µM; 370,000 compounds, 0.69% hits;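 active = inhibition above a cutoff: mean of compounds within the control limits plus 3 SD of those, cut at about 17% in these data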
# PRMT1 inh conf = PRMT1 (human) inhibition, FP confirmation | shares compounds with PRMT1 inh | recombinant His-PRMT1, activity-based probe fluorescence polarization | inhibition, % at 2.79 µM | 3,300 compounds, 42% hits | AID 687036;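 active = mean inhibition across replicates above the hit cutoff derived for the earlier primary screen, cut at about 22% in these data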
# Hits are given with their value; – = inactive; · = no result given.
SMILES,TCR-CD3 inh,PME-1 inh,PAD4 FP inh,PRMT1 inh,Fam108B counter,SIAE primary,PRMT1 inh conf
COc1ccc(NC(=O)CSc2nnc(-c3cccnc3)o2)c(OC)c1,–,–,–,27.6,–,–,36.2
O[C@H](COc1ccc(Cl)cc1)CN1CCC(C(O)(c2ccccc2)c2ccccc2)CC1,·,·,·,–,·,–,·
O=C(O)c1cc(-c2ccco2)nc2ccc(Br)cc12,–,–,–,35,–,–,–
CC(C)N=c1scc(-c2ccco2)n1/N=C/c1ccc(O)c(O)c1,–,–,–,–,–,–,·
COC(=O)c1ccc(Nc2nnc(-c3ccc(C)c(S(=O)(=O)NCC4CCCO4)c3)c3ccccc23)cc1 (centres undefined),–,–,–,–,–,–,·
S=c1nccc(-c2cccs2)[nH]1,–,–,–,49.1,–,–,21.9
O=C1CC(N2CCSCC2)C(=O)N1c1ccccc1 (centres undefined),–,–,–,–,–,–,·
CN(Cc1ccccc1)C(=O)OCc1cn(Cc2ccc(Cl)cc2)nn1,·,·,·,–,·,–,·
CC(=O)c1ccc2c(c1)N(C)c1ccccc1S2,–,–,–,–,–,–,·
CCOC(=O)[C@@]12CCC3=C1N(CCC3)C(=O)[C@H](CC(=O)N1CCC(c3ccccc3)CC1)C2,·,·,·,–,·,–,·
O=C(O[C@H]1CC[C@@]23CCCN2C(=O)CCC[C@H]3C1)N1CCN(c2ccccc2)CC1,·,·,·,–,·,–,·
CCn1cc(C(=O)NCCCN2CCCC2)c(=O)c2cc(S(=O)(=O)N3CCc4ccccc4C3)ccc21,–,–,–,–,–,–,·
CCOCC(=O)Nc1cc(S(=O)(=O)N2CCOCC2)ccc1N1CCCCC1,–,–,–,41,–,–,–
Cn1cccc1C=NNC(=O)c1cc(-c2ccc(Cl)cc2)n[nH]1,·,·,·,25,·,–,–
CCn1c(Cl)c(C=O)s/c1=N\S(=O)(=O)c1ccccc1,–,–,–,49,–,–,27
Cc1nnc(SCC2=C(C(=O)O)N3C(=O)C(NC(=O)c4cccc(F)c4F)C3SC2)s1 (centres undefined),–,–,–,59,–,–,29
Cc1ccc(NC(=O)CSc2nnc(-c3ccco3)c(-c3ccco3)n2)cc1,–,–,–,37.4,–,–,77.3
COCc1cn(-c2cccc(-c3noc4c3C(=O)N(CC(=O)N3CCOCC3)CC4)c2)nn1,·,·,·,–,·,–,·
O=C(CSc1nc2ccccc2nc1N1CCOCC1)N1CCN(S(=O)(=O)c2cccc([N+](=O)[O-])c2)CC1,·,·,·,–,·,–,·
CN(C)C(=O)c1ccc(SC(=S)NCc2ccccc2)cc1,–,·,·,59,·,–,69
COC(=O)C1=C(C)NC(=S)NC1c1ccc(-c2ccccc2C(=O)OC)o1 (centres undefined),–,–,–,31,–,–,–
CCCCCCCCN1CCS(=O)(=O)N(Cc2ccc(F)cc2)C(C(=O)OC)C1 (centres undefined),·,·,·,–,·,–,·
COc1ccc(-n2c(SCC(=O)NNC(=S)Nc3ccc(C)cc3)nnc2-c2ccccc2)cc1,·,·,·,–,·,–,·
Nc1c(C(=O)N/N=C/c2cccnc2)oc2nc(-c3ccccc3)cc(-c3ccco3)c12,–,–,–,–,–,–,·
CC(=C/c1ccccc1)/C=N/n1c(-c2ccco2)n[nH]c1=S,–,–,–,32,–,–,–
SMILES,TCR-CD3 inh,PME-1 inh,PAD4 FP inh,PRMT1 inh,Fam108B counter,SIAE primary,PRMT1 inh conf
O=C(O)c1cccc(Cn2c(Cl)c(/C=N/NC(=O)c3ccc(O)cc3)sc2=O)c1,–,–,–,–,–,–,·
CN(C)c1ccc(NC(=S)NC(=O)/C=C/c2ccco2)cc1,–,–,–,27,–,–,–
CN(CC(=O)Nc1ccccc1Cl)C(=O)COC(=O)CSc1ccc(F)cc1,–,–,–,–,–,–,·
Cc1cc(N/N=C/c2cccc(Cl)c2)nc(-n2nc(C)cc2C)n1,–,–,–,–,–,–,·
Cc1ccc(/C=c2\s/c(=C(/C#N)C(=O)N3CCCC3)n(Cc3ccco3)c2=O)s1,–,–,–,26.0,–,–,–
COC(=O)[C@]12C[C@H](CC(=O)NCc3cccc4ccccc34)C(=O)N(Cc3ccc(Cl)cc3Cl)C1=C[C@H](C(C)(C)C)O[C@@H]2C,·,·,·,–,·,–,·
